Assay outcomes as filed in PubChem.
Vc quorum ag: induces V. cholerae light production without autoinducers. V. cholerae BH1578 lux reporter, luminescence, 6 h. activation, % at 18.7 µM. actives 0.16% (n = 350,000). AID 588436; in the data active means activation mostly above about 9.7%, no sharp cut-off
GDH-TPI counter-1: GDH-TPI coupled enzyme inhibition counter-screen | GDH-TPI coupled enzyme counterscreen, NADH absorbance | inhibition, % at 4.8 µM | actives 1.2% (n = 360,000) | AID 588335; in the data active means inhibition above about 30%;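 further: 0% = DMSO wells and 100% = wells lacking the enzyme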
FBA Mtb inh: Mtb fructose-bisphosphate aldolase inhibition; P9WQA3; purified M. tuberculosis FBA, fluorescence read-out; inhibition, % at 1 µM; actives 2.3% (n = 360,000);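 further: 0% = vehicle and 100% = reference inhibitor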
Target sequence (P9WQA3 whole entry, looked up): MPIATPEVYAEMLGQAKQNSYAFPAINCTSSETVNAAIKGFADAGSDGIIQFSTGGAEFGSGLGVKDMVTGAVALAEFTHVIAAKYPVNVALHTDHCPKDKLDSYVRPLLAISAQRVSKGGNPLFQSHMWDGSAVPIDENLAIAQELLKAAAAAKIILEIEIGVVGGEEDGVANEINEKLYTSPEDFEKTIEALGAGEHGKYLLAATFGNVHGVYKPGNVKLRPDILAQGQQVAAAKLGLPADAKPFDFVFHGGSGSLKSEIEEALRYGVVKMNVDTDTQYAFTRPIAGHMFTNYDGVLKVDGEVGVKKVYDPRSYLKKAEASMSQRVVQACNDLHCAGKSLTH
BioA inh: inhibitors of Mycobacterium tuberculosis BioA enzyme | purified M. tuberculosis BioA enzyme, plate reader | inhibition, % at 9.99 µM | actives 0.096% (n = 360,000); in the data active means inhibition above about 40%
Mtb FBA inh conf: confirmation of M. tuberculosis fructose-bisphosphate aldolase inhibitors. shares compounds with FBA Mtb inh. purified M. tuberculosis FBA, fluorescence read-out. inhibition, % at 1 µM. actives 78% (n = 5,600). AID 651616;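 further: 0% = vehicle wells and 100% = reference inhibitor wells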
GDH-TPI counter-2: GDH-TPI inhibition counter-screen for FBA inhibitors. actives 81% (n = 5,600). GDH-TPI coupled enzyme counterscreen, fluorescence. AID 652141. inhibition, % at 1 µM. shares compounds with FBA Mtb inh; in the data active means inhibition above about 10%
GDH-TPI DR: counter-screen for M. tuberculosis FBA inhibitors: GDH-TPI dose response | shares compounds with FBA Mtb inh | GDH-TPI coupled enzyme assay, fluorescence, artifact counterscreen | IC50, µM | actives 79% (n = 170) | AID 652145; call rule not given here
Starred values were filed as active, the others as inactive; i = inactive; . = no result shown; + = active, no number. Shown are actives, neighbours in structure and some others; about 3% of the full set was active somewhere. Unless noted, no stated cut-off is given here; in the data, active means inhibition above about 27%; inactive means the rest.

SMILES | Vc quorum ag | GDH-TPI counter-1 | FBA Mtb inh | BioA inh | Mtb FBA inh conf | GDH-TPI counter-2 | others
COc1ccc2oc(C(=O)OC(C)C(=O)N3CCC(C)CC3)c(C)c2c1 (stereo unspecified) | -2.5 | 10.4 | 44.1* | 1.7 | + | +
FC(F)(F)c1ccccc1C1=CC(c2ccccc2)n2ncnc2N1 (stereo unspecified) | i | 3.1 | 15.1 | 0.8 | . | .
COc1ccc(-c2oc3cccnc3c2/C=C/c2ccc(OC)c(OC)c2)cc1 | i | 15.3 | 93.5* | -0.2 | + | 195.2*
O=C1NC(c2ccc(Br)cc2)Nc2ccccc21 (stereo unspecified) | 1.9 | 10.4 | 41.8* | -1.2 | 102.2* | 94.9*
Cc1cc(N2CCN(C(=O)c3ccco3)CC2)c2ccccc2n1 | i | 17.2 | 0.6 | 0.0 | . | .
CCOc1ccc(S(=O)(=O)Nc2ccccc2C(=O)NCC2CCCO2)cc1 (stereo unspecified) | i | -2.0 | 31.0* | -1.7 | 148.2* | 108.1*
CC(C)NC(=O)Nc1ccc2c(c1)C(=O)N([C@H](C)CO)C[C@H](C)[C@@H](CN(C)Cc1ccc(Oc3ccccc3)cc1)O2 | . | . | . | -2.3 | . | .
Cc1cccc2c1-c1sc(C(=O)Nc3cccc([N+](=O)[O-])c3C)cc1CO2 | -0.2 | 14.4 | 6.6 | . | . | .
O=C([C@@H]1[C@@H](CO)[C@@H]2Cn3c(ccc(-c4ccccc4)c3=O)[C@@H]2N1Cc1cocn1)N1CCCCC1 | . | . | . | -0.6 | . | .
COc1ccccc1C(=O)N1C[C@H]2[C@@H](c3ccccc31)[C@@H](CO)N2C(=O)C1CCCCC1 | . | . | . | 24.1 | . | .
CCCC1Cc2c(sc3ncnc(N)c23)CO1 (stereo unspecified) | 4.5 | 1.9 | 27.5* | 1.2 | 142.4* | 120.9*
CC(C)n1ncc2c(C(=O)NCC(=O)Nc3ccccc3Br)cc(C3CC3)nc21 | i | 4.6 | 29.6* | 0.8 | -2.5 | 0.3
COc1cc(OC)cc(-c2c(-c3cccs3)c3cc(-c4ccc5[nH]ccc5c4)ccc3n2C)c1 | -5.3 | 19.3 | 35.5* | -1.1 | 96.8* | 65.8*
CCC(=O)N1C[C@H](C)[C@H](OC)CN(C)C(=O)c2cc(NC(=O)c3ccccc3)ccc2OC[C@@H]1C | . | . | . | -0.5 | . | .
Cc1cc2nc(-c3ccc(SCC(=O)N4CCOCC4)nc3)[nH]c2cc1C | i | 31.0* | 54.4* | -1.5 | 57.2* | 50.1*
Nc1nc(N2CCN(C(=O)c3ccco3)CC2)nc2ccccc12 | -7.1 | -3.4 | 45.3* | . | 7.3 | -4.3
COc1ccc(-c2c(C)oc3c(CN4CCN(CCO)CC4)c(O)ccc3c2=O)cc1OC | 1.1 | 12.4 | 30.7* | . | 63.6* | 57.5*
CN(C)c1nc(-c2ccccc2)c2cnn(Cc3ccccc3)c2n1 | -1.7 | 2.0 | 43.6* | -0.8 | 121.1* | 111.9*
COc1ccc(CNC(=O)C[C@@H]2C[C@@H]3c4cc(NC(=O)CC5CC5)ccc4O[C@@H]3[C@@H](CO)O2)cc1 | . | . | . | -2.2 | . | .
CNC(=O)C[C@H]1CC[C@@H]2[C@@H](COc3ccc(NC(=O)C(C)C)cc3C(=O)N2C)O1 | . | . | . | -2.3 | . | .
Cc1cccn2c(=O)c3cc(C(=O)N4c5ccccc5CC4C)n(C)c3nc12 (stereo unspecified) | -0.1 | 7.7 | 0.1 | -2.1 | . | .
O=C(COc1ccc2ccc(=O)oc2c1)c1ccccc1 | i | 13.2 | 6.9 | 1.7 | . | .
COc1ccc2cc(C(=O)NCc3ccco3)c(=O)oc2c1 | 0.1 | 33.5* | 45.5* | 6.2 | 35.0* | 26.3*
Cc1cc(=O)oc2cc(OCC(=O)OC(C)C(=O)Nc3ccc(S(N)(=O)=O)cc3)ccc12 (stereo unspecified) | . | 17.6 | 33.4* | . | 81.8* | 66.3*
Cc1nc(CNS(=O)(=O)c2ccc(Br)cc2)cs1 | -0.5 | 0.4 | -1.4 | 0.7 | . | .
SMILES | Vc quorum ag | GDH-TPI counter-1 | FBA Mtb inh | BioA inh | Mtb FBA inh conf | GDH-TPI counter-2 | others
O=C(O)c1ccccc1-c1ccccc1C(=O)Nc1ccc2c(c1)oc(=O)c1ccccc12 | i | 29.9 | 33.5* | -0.2 | 2.2 | -3.3
CC1(C(=O)N(CC(=O)NC2CCCC2)C2CCCC2)CC(=O)N=C2C=CC=CN21 (stereo unspecified) | i | 25.0 | 110.3* | -0.3 | -1.0 | -5.3
O=S(=O)(c1ccc(F)cc1)N1CCCCN2[C@H](C1)[C@H](c1ccc(C#CC3CCCC3)cc1)[C@@H]2CO | . | . | . | -2.6 | . | .
Cc1ccc(C(=O)N/N=C\c2cc3c(cc2Br)OCO3)cn1 | -0.5 | 9.6 | -3.0 | -0.4 | . | .
Cc1cccc(NC(=S)Nc2cccc(C)n2)n1 | i | 12.0 | 91.0* | -0.3 | 8.6 | -3.2
Cn1c(=O)c2c(nc(SCCN3CCCCC3)n2Cc2ccc(Cl)cc2)n(C)c1=O | i | -3.0 | 43.8* | 2.5 | 79.7* | 68.1*
COCC#Cc1ccc2c(c1)O[C@@H](CN(C)S(=O)(=O)c1ccc(F)cc1)[C@H](C)CN([C@H](C)CO)S2(=O)=O | . | . | . | 0.7 | . | .
C[C@H](CO)N1C[C@H](C)[C@@H](CN(C)C(=O)C2CCCCC2)OCCCC[C@H](C)Oc2ccc(NC(=O)NC3CCCCC3)cc2C1=O | . | . | . | -1.0 | . | .
N#Cc1nc(-c2ccccc2Cl)oc1N1CCOCC1 | i | 28.7 | 33.4* | 1.3 | 113.1* | 92.3*
CCO[C@@H]1c2c(ccc3ccc(=O)oc23)OC(C)(C)[C@@H]1O | 0.0 | 20.4 | 56.9* | 1.1 | 55.9* | 40.0*
CC(=O)N(C)C[C@H]1Oc2cc(C#CC(C)C)ccc2S(=O)(=O)N([C@H](C)CO)C[C@@H]1C | . | . | . | -2.3 | . | .
Cc1cccc(S(=O)(=O)N[C@H]2CC[C@H](CCNS(=O)(=O)c3ccccc3F)O[C@@H]2CO)c1 | . | . | . | 0.9 | . | .
CCCCC1C(C#N)=C(C)NC2=C1C(=O)CC(C)(C)C2 (stereo unspecified) | -1.4 | 11.9 | 56.5* | 3.0 | 62.6* | 45.1*
CC(C)CC(=O)Nc1ccc2nn(-c3ccccc3)nc2c1 | -0.4 | 18.3 | 72.5* | . | 3.0 | -0.6
N#C[C@@H]1[C@H](c2ccccc2)[C@H](CO)N1C(=O)Cc1ccccc1 | . | . | . | -1.4 | . | .
CCN(CC)CCNC(=O)c1cc2c(=O)n(CC)c3ccccc3c2s1 | -0.5 | 23.9 | 72.5* | -1.1 | 41.9* | 35.7*
C[C@H](CO)N1C[C@H](C)[C@@H](CN(C)Cc2ccc(Cl)c(Cl)c2)OCCCC[C@H](C)Oc2ccc(NS(=O)(=O)c3ccc(F)cc3)cc2C1=O | . | . | . | -3.6 | . | .
Clc1ccccc1C1=CC(c2ccco2)n2ncnc2N1 (stereo unspecified) | -0.8 | 14.2 | 35.2* | . | 156.4* | 126.3*
Cc1noc(C)c1S(=O)(=O)N(C)C[C@H]1Oc2ccc(NC(=O)Nc3ccc(C(F)(F)F)cc3)cc2CC(=O)N([C@@H](C)CO)C[C@@H]1C | . | . | . | -0.2 | . | .
CCCCNC(=S)N(CCN(CC)CC)Cc1cc2cc3c(cc2[nH]c1=O)OCO3 | -0.4 | 32.9* | 32.3* | -2.8 | 15.8 | 4.5 | GDH-TPI DR=4.92*
